Records with an inconclusive call do not appear. Active and inactive are the calls of the source. Unless noted, the call rests on the fitted dose curve.
Assays:
[1] = Nuclear factor erythroid 2-related factor 2/antioxidant responsive element (Nrf2/ARE) small molecule agonists: qHTS cell viability counter screen in human keratinocytes (AID 1919968; active means well fitted cell-killing curve with a large enough effect in the repeat runs; further: nearly all actives have a fitted effect of over 55% in size)
Summary of the method: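 Parallel cytotoxicity read: KeratinoSens HaCaT cells, compound treatment 23 h, viability by CellTiter-Fluor fluorescence 1 h post-reagent.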

[2] = Nuclear factor erythroid 2-related factor 2/antioxidant responsive element (Nrf2/ARE) small molecule agonists: luciferase reporter gene qHTS assay in human keratinocytes (AID 1919969); further: nearly all actives have a fitted effect of over 35% in size
[3] = target: Gonadotropin-releasing hormone receptor (Homo sapiens) (UniProt P30968); test: Human gonadotropin-releasing hormone receptor (GnRHR) small molecule agonists, calcium flux assay in GnRHR-HEK293 cells (AID 1920063); further: nearly all actives have a fitted effect of over 35% in size
Chain of Gonadotropin-releasing hormone receptor (Homo sapiens) (P30968 whole entry, looked up): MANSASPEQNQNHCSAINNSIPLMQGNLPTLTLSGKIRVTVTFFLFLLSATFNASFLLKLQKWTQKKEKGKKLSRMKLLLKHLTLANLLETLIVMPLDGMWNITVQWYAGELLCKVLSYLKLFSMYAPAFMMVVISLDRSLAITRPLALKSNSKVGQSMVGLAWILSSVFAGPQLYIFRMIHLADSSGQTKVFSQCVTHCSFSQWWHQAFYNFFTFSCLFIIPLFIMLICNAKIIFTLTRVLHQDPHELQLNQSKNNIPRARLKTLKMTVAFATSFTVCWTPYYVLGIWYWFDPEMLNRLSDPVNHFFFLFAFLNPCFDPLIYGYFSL
Summary of the method: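 Calcium flux, agonist mode, human GnRHR stably integrated in HEK293; dye 1 h at 37 C before compound; Ex/Em=480/540 kinetic read, 3 min; 15 concentrations, triplicate.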

[4] = G protein-coupled receptor (GPCR) small molecule agonists, calcium flux assay: HEK293 wild type cell line counter screen (AID 1920065)
Summary of the method: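 Non-specific calcium responders were flagged by adding DMSO-dissolved compounds to dye-loaded cells and reading 480/540 nm fluorescence each second for 3 min; ATP served as positive control.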

[5] = p53 small molecule agonists, cell-based qHTS assay with rat liver microsomes (AID 1963578)
Summary of the method: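 With rat liver microsomes and NADPH present (0.5 mg/mL final each), p53RE-bla cells are treated with compound for 16 h at 37 C. LiveBLAzer detection mixture is then applied for 2 h at room temperature in the dark.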

[6] = p53 small molecule agonists, cell-based qHTS assay with human liver microsomes: qHTS cell viability counter screen (AID 1963579); further: nearly all actives have a fitted effect of over 45% in size
Summary of the method: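 In this multiplexed counter screen, the reporter plates were subsequently treated with CellTiter-Glo so that cell viability, reflected by luminescence, could be recorded for p53RE-bla cells dosed 16 h with compounds under microsomal activation (HLM and NADPH).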

[7] = p53 small molecule agonists, cell-based qHTS assay with rat liver microsomes: qHTS cell viability counter screen (AID 1963580); further: nearly all actives have a fitted effect of over 45% in size
Summary of the method: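 Cytotoxicity counter screen: intracellular ATP read by CellTiter-Glo luminescence in the p53 reporter wells. HCT-116 p53RE-bla cells were treated for 16 h at 37 C alongside rat liver microsomes and NADPH, each 0.5 mg/mL final.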

[8] = p53 small molecule agonists, cell-based qHTS assay: qHTS cell viability counter screen (AID 1963581); further: nearly all actives have a fitted effect of over 45% in size
Summary of the method: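 Multiplexed with the reporter read, a CellTiter-Glo step (30 min, room temperature) gauges ATP-based viability of HCT-116 p53RE-bla cells after 16 h compound incubation at 37 C.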

[9] = p53 small molecule agonists, cell-based qHTS assay (AID 1963582; active means well fitted activation curve with a large enough effect in the signal ratio in the repeat runs, not every such curve was filed as active; the % refers to the signal ratio)
Summary of the method: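 Beta-lactamase reporter cells (p53RE-bla) treated with compounds for 16 h at 37 C; FRET substrate, 2 h, room temperature; fluorescence intensity.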

[10] = target: 5-hydroxytryptamine receptor 2A (Homo sapiens) (UniProt P28223); test: 5-hydroxytryptamine receptor 2A (HTR2A) small molecule antagonists, cell-based qHTS assay (AID 1963586); further: nearly all actives have a fitted effect of over 45% in size
Chain of 5-hydroxytryptamine receptor 2A (Homo sapiens) (P28223 whole entry, looked up): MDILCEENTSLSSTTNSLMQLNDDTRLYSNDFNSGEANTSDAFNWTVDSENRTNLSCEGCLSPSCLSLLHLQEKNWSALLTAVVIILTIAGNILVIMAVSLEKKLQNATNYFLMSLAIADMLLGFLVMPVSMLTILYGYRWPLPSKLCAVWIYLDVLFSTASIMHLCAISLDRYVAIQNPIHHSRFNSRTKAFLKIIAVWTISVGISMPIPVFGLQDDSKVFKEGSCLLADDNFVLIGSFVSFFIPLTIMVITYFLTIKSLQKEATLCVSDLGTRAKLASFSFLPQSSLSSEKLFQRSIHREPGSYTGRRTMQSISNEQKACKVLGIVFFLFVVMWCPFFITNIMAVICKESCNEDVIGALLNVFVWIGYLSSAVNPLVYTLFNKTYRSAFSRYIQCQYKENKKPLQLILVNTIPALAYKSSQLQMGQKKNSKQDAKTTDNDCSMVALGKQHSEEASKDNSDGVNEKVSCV
Summary of the method: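 CHO cells stably expressing human HTR2A were plated for 18 h at 37 C, then loaded with calcium dye for 1 h. Compounds were preincubated 5 min at room temperature before DOI (4 nM solution) was added. Kinetic fluorescence was read for 3 min.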

[11] = target: 5-hydroxytryptamine receptor 2A (Homo sapiens) (UniProt P28223); test: 5-hydroxytryptamine receptor 2A (HTR2A) small molecule agonists, cell-based qHTS assay (AID 1963587); further: nearly all actives have a fitted effect of over 30% in size
Summary of the method: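 Kinetic calcium-flux fluorescence (2 min, 1 sec intervals) after compound addition in agonist mode. HTR2A-CHO cells were cultured 18 h, then dye-loaded 1 h at 37 C.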

[12] = target: Muscarinic acetylcholine receptor M1 (Homo sapiens) (UniProt P11229); test: Cholinergic receptor muscarinic 1 (CHRM1) small molecule antagonists, cell-based qHTS assay (AID 1963588); further: nearly all actives have a fitted effect of over 40% in size
Chain of Muscarinic acetylcholine receptor M1 (Homo sapiens) (P11229 whole entry, looked up): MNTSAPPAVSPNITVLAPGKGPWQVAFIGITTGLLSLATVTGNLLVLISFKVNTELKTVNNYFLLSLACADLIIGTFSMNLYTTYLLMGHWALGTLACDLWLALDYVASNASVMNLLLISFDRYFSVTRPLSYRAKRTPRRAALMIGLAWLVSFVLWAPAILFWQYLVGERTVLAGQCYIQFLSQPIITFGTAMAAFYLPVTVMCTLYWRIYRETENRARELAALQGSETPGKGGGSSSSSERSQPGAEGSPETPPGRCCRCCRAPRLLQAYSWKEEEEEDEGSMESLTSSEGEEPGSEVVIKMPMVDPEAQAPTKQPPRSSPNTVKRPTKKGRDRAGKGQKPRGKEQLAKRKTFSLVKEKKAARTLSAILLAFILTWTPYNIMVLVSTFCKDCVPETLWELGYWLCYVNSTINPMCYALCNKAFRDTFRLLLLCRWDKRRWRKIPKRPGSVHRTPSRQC
Summary of the method: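 Compounds were tested at 15 concentrations in three independent runs. Dye-loaded CHRM1-CHO cells were exposed 5 min at room temperature before stimulation by acetylcholine added at 50nM. Intracellular calcium was read kinetically on FDSS for 3 min.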

[13] = cAMP Responsive Elements (CRE) small molecule agonists, cell-based qHTS assay (AID 1963590)
Summary of the method: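 Quantitative HTS for CRE agonists: HEK 293T CRE-bla cells, overnight plating, 3 h compound incubation at 37 C/5% CO2, then 2 h room-temperature LiveBLAzer B/G FRET substrate loading.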

[14] = cAMP Responsive Elements (CRE) small molecule antagonists, cell-based qHTS assay (AID 1963591; active means well fitted inhibition curve with a large enough effect in the signal ratio in the repeat runs, not every such curve was filed as active; the % refers to the signal ratio)
Summary of the method: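 Fluorescence intensity from cleaved LiveBLAzer B/G substrate (2 h, room temperature) quantified CRE-bla activity in HEK 293T cells exposed 3 h to compound with 0.25 uM final NKH477.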

[15] = target: Beta-2 adrenergic receptor (Homo sapiens) (UniProt P07550); test: Adrenergic beta2 receptor (ADRB2) small molecule antagonists, cell-based qHTS assay (AID 1963592); further: series mostly up to about 92 µM; nearly all actives have a fitted effect of over 50% in size
Chain of Beta-2 adrenergic receptor (Homo sapiens) (P07550 whole entry, looked up): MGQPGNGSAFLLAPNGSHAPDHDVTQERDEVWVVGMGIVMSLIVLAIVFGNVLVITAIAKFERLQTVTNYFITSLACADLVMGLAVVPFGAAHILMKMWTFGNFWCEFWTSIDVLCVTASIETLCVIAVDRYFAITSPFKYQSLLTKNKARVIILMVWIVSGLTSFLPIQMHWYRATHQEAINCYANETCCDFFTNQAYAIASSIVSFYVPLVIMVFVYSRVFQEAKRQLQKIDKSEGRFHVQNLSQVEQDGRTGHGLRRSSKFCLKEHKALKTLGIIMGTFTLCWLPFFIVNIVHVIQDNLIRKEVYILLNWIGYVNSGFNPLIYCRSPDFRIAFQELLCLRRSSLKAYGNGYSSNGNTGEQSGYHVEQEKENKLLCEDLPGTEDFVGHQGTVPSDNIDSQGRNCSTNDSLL
Summary of the method: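 Assay format: CHO-ADRB2 cells, 18-20hr seeding at 37C/5% CO2, then compound plus 1nM isoproterenol agonist mix for 0.5hr RT. Homogeneous time-resolved fluorescence cAMP detection after 1hr, expressed as 665/615 nm ratio.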

[16] = target: Beta-2 adrenergic receptor (Homo sapiens) (UniProt P07550); test: Adrenergic beta2 receptor (ADRB2) small molecule agonists, cell-based qHTS assay (AID 1963593);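 further: CHO cells stably overexpressing human ADRB2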
Summary of the method: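 CHO cells stably over-expressing ADRB2 were plated overnight at 37C, then dosed with compounds plus a stimulation mix containing 100uM IBMX and 25uM Ro-20-1724 for 0.5hr at room temperature. cAMP was measured by HTRF competition, 1hr.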

[17] = target: D(2) dopamine receptor (Homo sapiens) (UniProt P14416); test: Dopamine D2 receptor (DRD2) small molecule antagonists, cell-based qHTS assay (AID 1963595; active means well fitted inhibition curve with a large enough effect in the signal ratio in the repeat runs, with a control signal flat; the % refers to the signal ratio)
Chain of D(2) dopamine receptor (Homo sapiens) (P14416 whole entry, looked up): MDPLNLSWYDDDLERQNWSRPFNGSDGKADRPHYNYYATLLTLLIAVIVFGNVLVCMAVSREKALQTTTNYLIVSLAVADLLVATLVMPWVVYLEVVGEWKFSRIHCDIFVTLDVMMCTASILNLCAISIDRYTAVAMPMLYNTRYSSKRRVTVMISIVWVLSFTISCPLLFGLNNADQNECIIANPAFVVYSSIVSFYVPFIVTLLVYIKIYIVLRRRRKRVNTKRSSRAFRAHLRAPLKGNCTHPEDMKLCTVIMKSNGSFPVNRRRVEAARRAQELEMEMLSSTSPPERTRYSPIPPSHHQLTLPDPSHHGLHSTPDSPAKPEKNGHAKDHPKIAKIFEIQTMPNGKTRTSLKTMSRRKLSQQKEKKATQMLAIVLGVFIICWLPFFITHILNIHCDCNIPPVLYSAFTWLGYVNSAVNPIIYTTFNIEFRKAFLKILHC
Summary of the method: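 DRD2-HEK293; 0.1 mM Ro20-1724; cpd 10 min RT; NKH477 200 nM + quinpirole 12 nM, 30 min RT; HTRF cAMP (cAMP-d2/anti-cAMP cryptate), 665/620 nm ratio after 1 h.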

[18] = target: Muscarinic acetylcholine receptor M1 (Homo sapiens) (UniProt P11229); test: Cholinergic receptor muscarinic 1 (CHRM1) small molecule agonists, cell-based qHTS assay (AID 1963589); further: nearly all actives have a fitted effect of over 35% in size
Summary of the method: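 qHTS, 15-point titration, 3 independent runs: compounds pin-transferred onto dye-loaded CHRM1-CHO cells (human M1), calcium fluorescence followed every second to detect agonism.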

[19] = target: D(2) dopamine receptor (Homo sapiens) (UniProt P14416); test: Dopamine D2 receptor (DRD2) small molecule agonists, cell-based qHTS assay (AID 1963594); further: nearly all actives have a fitted effect of over 35% in size
Summary of the method: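 cAMP accumulation in DRD2-HEK293 cells measured by HTRF after 1 h detection; compounds added 10 min before NKH477 (200nM […]) forskolin-analogue stimulation, 30 min at room temperature, with Ro20-1724 present at 0.1 mM final.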
On the % scale 0 is the no-effect control and ±100 the full control effect.

CCCCCCCCCl
inactive: Potency [1] | Potency [2] | Potency [3] | Potency [4] | Potency [5] | Potency [6] | Potency [7] | Potency [8] | Potency [9] | Potency [10] | Potency [11] | Potency [12] | Potency [13] | Potency [14] | Potency [15] | Potency [16] | Potency [17]

CC(C)c1ccc(O)cc1
inactive: Potency [1] | Potency [2] | Potency [3] | Potency [4] | Potency [5] | Potency [7] | Potency [9] | Potency [10] | Potency [11] | Potency [12] | Potency [18] | Potency [13] | Potency [14] | Potency [15] | Potency [16] | Potency [19] | Potency [17]

Oc1ccccc1Cl
inactive: Potency [1] | Potency [2] | Potency [3] | Potency [4] | Potency [5] | Potency [6] | Potency [7] | Potency [8] | Potency [10] | Potency [11] | Potency [12] | Potency [18] | Potency [13] | Potency [14] | Potency [15] | Potency [16] | Potency [19] | Potency [17]

Nc1ncn[nH]1
inactive: Potency [1] | Potency [2] | Potency [3] | Potency [4] | Potency [7] | Potency [8] | Potency [10] | Potency [11] | Potency [12] | Potency [18] | Potency [13] | Potency [14] | Potency [15] | Potency [16] | Potency [19] | Potency [17]

ClC(Cl)(Cl)Br
inactive: Potency [1] | Potency [2] | Potency [3] | Potency [4] | Potency [5] | Potency [6] | Potency [7] | Potency [9] | Potency [10] | Potency [11] | Potency [18] | Potency [13] | activity change, negative = inhibition [14] 0.761% [at 18.9 µM] | Potency [16] | Potency [19] | Potency [17]

Cc1cc(C)cc(C)c1
inactive: Potency [1] | Potency [2] | Potency [3] | Potency [4] | Potency [6] | Potency [7] | Potency [8] | Potency [10] | Potency [11] | Potency [12] | Potency [18] | Potency [13] | Potency [14] | Potency [15] | Potency [19] | Potency [17]

[O-][Cl+]O
inactive: Potency [1] | Potency [2] | Potency [3] | Potency [4] | Potency [5] | Potency [6] | Potency [7] | Potency [8] | Potency [9] | Potency [11] | Potency [18] | Potency [13] | Potency [14] | Potency [15] | Potency [19] | Potency [17]

Reference: PubChem BioAssay (Tox21)
